{"source": "PubChem BioAssay (NCI)", "note": "Where “and” joins values, the source holds several entries; their conditions need not be identical. Equal entries are not always repeated. The panel holds about 83,000 compounds, 20% with a hit somewhere; the sample as a whole holds those more often.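 For each line, cells grew in 96-well plates with the test compound present at a single concentration for 48 hours.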 Calls of active or inactive are those of the source. The calls were made as follows: active = growth percent below 10; inactive = the rest.", "data": [{"test_system": "MDA-MB-468 breast", "experiment": "NCI-60 one-dose screen, 48 h (100 = growth as untreated, 0 = no growth, -100 = all killed)", "details": "10 µM unless noted", "values": [{"smiles": "NC(=O)NCCCC(N)C(=O)O", "note": "(stereo not given)", "growth": "107% (inactive)"}, {"smiles": "COc1cc(C(=O)/C=C/c2c(C(F)(F)F)nc3sccn23)cc(OC)c1OC", "growth": "-53.4% (active)"}, {"smiles": "c1ccc(OCc2nnc(-c3ccc(Oc4ccccc4)cc3)o2)cc1", "growth": "111% (inactive)"}, {"smiles": "CC(C)C[C@H](NC(=O)CCn1ccc2ccccc2c1=O)B(O)O", "growth": "6.61% (active)"}, {"smiles": "O=C1N(C[P+](c2ccccc2)(c2ccccc2)c2ccccc2)CCCN1C[P+](c1ccccc1)(c1ccccc1)c1ccccc1", "growth": "105% (inactive)"}, {"smiles": "CN(C)c1ccc(-c2ccc(-c3ccc(C(=N)N)cc3)s2)cc1", "growth": "-69.7% (active)"}, {"smiles": "Nc1nc(N)c2nc(CNc3ccc(C(=O)CC(CCC(=O)O)C(=O)O)cc3)cnc2n1", "note": "(stereo not given)", "growth": "65.4% (inactive)"}, {"smiles": "CCN(CC)c1ccc(/C=N\\NC(=O)/C=C/C=C/c2ccc3c(c2)OCO3)c(O)c1", "growth": "13.4% (inactive)"}, {"smiles": "Cc1sc2nc3[nH]/c(=C\\c4ccc(Cl)cc4)c(=O)n3c(=O)c2c1C", "growth": "101% (inactive)"}, {"smiles": "C/C(=N\\OC(=O)Nc1cccc(Cl)c1)c1ccccc1", "growth": "75.1% (inactive)"}, {"smiles": "BrC/C=C/C[P+](c1ccccc1)(c1ccccc1)c1ccccc1", "growth": "3.78% (active)"}, {"smiles": "CCOC(=O)c1cn2c3c(cccc3c1=O)C(=O)/C(=C/c1cccc(Cl)c1Cl)C2", "growth": "106% (inactive)"}, {"smiles": "COc1ccc(/C=N\\NC(=O)c2ccncc2)cc1O", "growth": "92.8% (inactive)"}, {"smiles": "Cc1cc2c3c(cccc3c1)C(=O)c1ccccc1-2", "growth": "63.7% (inactive)"}, {"smiles": "C=C(C)[C@@H]1CC[C@]2(C(=O)N3CCN(C)CC3)CC[C@]3(C)[C@H](CC[C@@H]4[C@@]5(C)CC[C@H](OCCC#N)C(C)(C)[C@@H]5CC[C@]43C)[C@@H]12", "growth": "69.4% (inactive)"}, {"smiles": "O=C(NCCCNS(=O)(=O)c1ccc(Cl)cc1)Nc1ccc(-n2cc(-c3ccncc3)c(-c3ccc(Cl)c(O)c3)n2)cc1", "growth": "47.6% (inactive)"}, {"smiles": "CC(=O)c1cccs1", "growth": "105% (inactive)"}, {"smiles": "O=C1OC(c2ccc(Cl)c(Cl)c2)=C/C1=C/c1cccc([N+](=O)[O-])c1", "growth": "92.3% (inactive)"}, {"smiles": "COc1cc(C(=O)c2c(-c3ccccc3)oc3c(OC)cccc23)cc(OC)c1O", "growth": "4.03% (active)"}, {"smiles": "CN1C(=O)N(C)C2NC(N/N=C/c3ccccc3)=NC21", "note": "(stereo not given)", "growth": "95.9% (inactive)"}, {"smiles": "CC/C=C\\C[C@H](O)C/C=C1/C(=O)C(Cl)=C[C@@H]1C/C=C\\CCCC(=O)O", "growth": "41.1% (inactive)"}, {"smiles": "O=C1OCC2=C1C(c1cccc(C(F)(F)F)c1)c1cc3c(cc1N2CCO)CCC3", "note": "(stereo not given)", "growth": "-1.26% (active)"}, {"smiles": "CN1CCN(Cc2occc(=O)c2O)CCN(C)CCN(Cc2occc(=O)c2O)CC1", "growth": "111% (inactive) and 87.9% (inactive)"}, {"smiles": "Cn1c(=O)[nH]c2ccccc2c1=O", "growth": "107% (inactive)"}, {"smiles": "CC[N+](CC)(CC(=O)Nc1c(C)cccc1C)Cc1ccccc1", "growth": "63.8% (inactive)"}, {"smiles": "N#Cc1c(-c2cccc(F)c2)cc(-c2ccc(Br)s2)[nH]c1=O", "growth": "82.1% (inactive)"}, {"smiles": "N#CC1=C(N)Oc2c(c(N)nn2-c2ccccc2)C1c1ccc(Cl)cc1", "note": "(stereo not given)", "growth": "117% (inactive)"}, {"smiles": "O=C1Nc2ccccc2/C1=C/c1cn(CCCn2c3ccccc3c(=O)c3ccccc32)c2ccccc12", "growth": "96.4% (inactive)"}, {"smiles": "COc1ccc(C(=O)c2cc(OC)c(C)c(OC)c2)cc1OC(=O)CCl", "growth": "38.3% (inactive)"}, {"smiles": "CC[C@H](Nc1nc(N)nc(C)c1C#N)c1nc2cccc(CN(C)c3ncc(C(=O)NO)cn3)c2c(=O)n1-c1ccccc1", "growth": "-11.3% (active)"}, {"smiles": "O=C(N/N=C/c1ccc([N+](=O)[O-])o1)c1[nH]c2ccc(Br)cc2c1-c1ccccc1", "growth": "24.8% (inactive)"}, {"smiles": "CS(=O)(=O)N(c1cc(-c2ccc3ncnc(Nc4ccc(F)c(Cl)c4)c3c2)cnc1Cl)S(C)(=O)=O", "growth": "-19.6% (active)"}, {"smiles": "COc1ccc(NC(=O)Nc2ccc(-c3ccc(OC)c(OC)c3)nc2C)cc1", "growth": "83% (inactive)"}, {"smiles": "N=C(N)c1ccc(OCCCCCCCCCCOc2ccc(C(=N)N)cc2)cc1", "growth": "-75.6% (active)"}, {"smiles": "Nc1c2ccccc2nc2ccccc12", "note": "(tested in a mixture with another compound)", "growth": "-18.6% (active)"}, {"smiles": "Oc1c(CN2CCCC2)cc(COCc2ccc(Br)cc2)c2cccnc12", "growth": "-28.2% (active)"}, {"smiles": "Cc1nccc2c3ccc(OCc4cn(-c5ccccc5)nn4)cc3n(CCCc3ccccc3)c12", "growth": "49% (inactive)"}, {"smiles": "Cc1ccc(Cc2cnc(NC(=O)c3cc(Br)cs3)s2)cc1", "growth": "30% (inactive)"}, {"smiles": "c1ccc(-c2n(Cc3ccc4ccccc4c3)c3ccccc3[n+]2Cc2ccc3ccccc3c2)cc1", "growth": "-35.4% (active)"}, {"smiles": "CCC1(C(C)C)NC(=O)NC1=O", "note": "(stereo not given)", "growth": "98.5% (inactive)"}]}]}
